Compound activity (PubChem)
Many of the other results were omitted from the sample, so hits are more common in it than they were.
TTR transcr act: activators of transthyretin transcription; SH-SY5Y TTR promoter Gaussia luciferase, luminescence; 100% = recombinant luciferase protein wells; activation, % at 16.7 µM; 1.3% of 92,000 active; AID 1117267;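 active = activation above the mean of all tested compounds plus 3 SD, cut at about 9.5% in these data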;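 note: cells exposed to compounds for one day before reading; 0% = median of all test compound wells on the plate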
TTR inh HuH7: counter-screen for TTR activators: TTR transcription inhibitors in HuH7 cells; shares compounds with TTR transcr act; HuH7 TTR promoter-Gaussia luciferase reporter, luminescence; inhibition, % at 16.7 µM; 4% of 1,100 active; AID 1117279;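 active = average inhibition above the solvent-only control wells' mean plus 3 SD, cut at about 15% in these data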;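 note: 0% = cells with DMSO only and 100% = cells with inhibitor control FD; inhibitors lower well luminescence so higher value means more inhibition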
TTR up confirm: human TTR transcription activation, confirmation | shares compounds with TTR transcr act | SHSY5Y TTR promoter Gaussia luciferase, luminescence; 100% = purified Lucia enzyme wells, no cells | activation, % at 16.7 µM | 1,100 tested, under 10 active;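 active = mean activation above a set limit taken from the earlier primary screen, cut at about 11% in these data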;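 note: 0% = DMSO-treated cells and 100% = recombinant Lucia luciferase without cells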
* hit, by the source's call.

SMILES | TTR transcr act | others
COC(=O)[C@@]12C[C@@H](CC(=O)N3CCN(C(=O)c4ccco4)CC3)C(=O)N(Cc3cccc4ccccc34)C1=CCC(C)(C)C2 | 0
O=C(NNC(=O)c1cccc(Br)c1)Nc1ccc(Cl)cc1 | -1
O=C(NCc1ccco1)c1cc2n(n1)C(C(F)(F)F)CC(c1ccc(Cl)c(Cl)c1)N2 (stereo unspecified) | -1
CCOC(=O)Cn1nc2sc3ccccc3n2c(=O)c1=O | 2
COc1ccc(S(=O)(=O)N2CCN(C(=O)CN3C(=O)NC(C)(C)C3=O)CC2)cc1 | -3
Cc1cc(C)n(C(=O)CNC(=O)C(c2ccccc2)c2ccccc2)n1 | -1
CCN1CCN(CC(=O)N2N=C(c3cccs3)CC2c2ccc(F)cc2)C(=O)C1=O (stereo unspecified) | 0
COc1ccc(-c2cnc(NCc3cc4c(cc3[N+](=O)[O-])OCO4)n2C)cc1 | 1
Cc1ccc([C@H]2C[C@H](n3cc(-c4ccc(F)cc4)nn3)[C@@H](O)CN2C(=O)C2CCCCC2)cc1 | 6
CC1CC(=O)Nc2ccccc2N1C(=O)CSc1nnnn1C (stereo unspecified) | 14* | TTR inh HuH7=-6;TTR up confirm=0
N#CCCN(CCCN1CCOCC1)CN1C(=O)c2ccccc2C1=O | 31* | TTR inh HuH7=-10;TTR up confirm=-1
COC(=O)c1ccc2nc(-c3ccc(F)cc3)c(Cc3ccccc3)n2c1 | -2
O=C(O)c1cc([N+](=O)[O-])cc2ccccc12 | 15* | TTR inh HuH7=-1;TTR up confirm=0
Cc1cccc(Cn2c(N3CCCCC3C)nc3c2c(=O)[nH]c(=O)n3C)c1 (stereo unspecified) | 1
CCOC(=O)c1cc2cc(OC)ccc2n1C1CCN(CCc2ccccc2)CC1 | 1
CCn1c(SCC(=O)Nc2cccc(OC)c2)nc2ccccc2c1=O | -2
CCOC(=O)CCCCC(=O)NC(CO)C(=O)NC (stereo unspecified) | 9.9* | TTR inh HuH7=-5;TTR up confirm=0
O=C(Nc1cccc(NC(=O)c2ccco2)c1)c1ccc([N+](=O)[O-])cc1 | 1
O=C(NC1CC1)C(Cl)c1ccccc1 (stereo unspecified) | 0
COc1ccccc1NC(=O)CN(C)S(=O)(=O)c1cc(C)ccc1OC | -2
CCCc1nc2cc(C)c(Br)c(C)n2c1CC1CCCCC1 | -2
CCc1ccc(OCC(=O)NNC(=O)c2c(CC)noc2C)cc1 | 1
CCOC(=O)CNc1c(-c2ccc(F)cc2)nc2cnccn12 | 4
CCc1ccc(NC(=O)N(CCN(C)C)C(C)c2cccnc2)cc1 (stereo unspecified) | 2
O=C(NCc1nnc2c3ccccc3c(-c3ccccc3)nn12)c1ccccc1Cl | 14* | TTR inh HuH7=-6;TTR up confirm=0
SMILES | TTR transcr act | others
CN1C[C@H]2CON(C)[C@H]2C[C@H]1c1cccc(N2CCOCC2)c1 | 1
CC(C)CNC(=S)NC(=O)c1csc([N+](=O)[O-])c1 | -2
CCC(CC)c1nnc(NC(=O)CCN2C(=O)c3ccccc3C2=O)s1 | 15* | TTR inh HuH7=-18;TTR up confirm=0
O=S(=O)(c1ccc(Cl)nc1)N1CCN(Cc2ccc3c(c2)OCO3)CC1 | -1
CC1CC(C)CN(S(=O)(=O)c2cccc3nsnc23)C1 (stereo unspecified) | -1
O=C(O)Cn1cc(C(=S)N2CCCCC2)c2ccccc21 | 0
O=C(CCC1CCN(C(=O)c2cc(C(F)(F)F)ccc2Cl)CC1)NC1CC1 | 17* | TTR inh HuH7=-17;TTR up confirm=0
Cc1cc(C(=O)NCCCn2ccnc2)cs1 | 0
O=C(NC(=S)N1CCN(c2ccc(F)cc2)CC1)c1ccccc1 | -1
Cc1ccc(/C=C(\C#N)C(=O)NCC2CCCO2)o1 (stereo unspecified) | 5
COc1ccc(OC)c(NC(=O)C(=O)NNC(=O)COc2ccc(Br)cc2C)c1 | 43* | TTR inh HuH7=-9;TTR up confirm=0
CCCC1CCC(C(=O)n2nc(N)c3cc4ccc(OC)cc4nc32)CC1 (stereo unspecified) | -1
COc1ccc(C(=O)C2CCCN(C(=O)c3c4c(nn3C)CCCC4)C2)cc1F (stereo unspecified) | 2
N#Cc1c(F)cccc1NCc1cccs1 | 14* | TTR inh HuH7=-9;TTR up confirm=1
COc1cc(OC)c(-c2nc(-c3ccncc3)no2)cc1OC | -2
O=C(N/N=C/c1[nH]c2ccccc2c1Cl)c1cccc(Br)c1 | 0
CC(=O)c1c(C)nc(C)nc1NC(=O)Cc1ccccc1 | 1
COC(C)(C)[C@H](O)COc1c2ccoc2cc2oc(=O)ccc12 | 13* | TTR inh HuH7=-21;TTR up confirm=0
Cc1cc(C)n(-c2ccc(Cl)c(Cl)c2)n1 | -3
NC(=O)c1ccsc1NC(=O)CSc1ncnc2sccc12 | 4
Cc1ccc(S(=O)(=O)N2CCOCC2)cc1C(=O)N1CC(C)CC(C)C1 (stereo unspecified) | 1
C/C(=N\Nc1ccc(Cl)c(C(=O)O)c1)c1ccc2c(c1)OCO2 | 0
CCOC(=O)[C@H]1[C@H]2COc3ccccc3[C@@H]2N2C(=O)c3cc(Cl)ccc3NC(=O)[C@@]12C | 3
CCCOC(=O)c1cc(-c2ccc(C=O)o2)ccc1Cl | -1
COc1ccc(NC(=O)C(c2ccccc2)c2ccccc2)c(OC)c1 | 1
COC(=O)Cn1c2ccccc2c(=O)n1C(C)C | 0
O=C(NCc1ccc(F)cc1)C1CCCN1C(=O)NCc1ccccc1 (stereo unspecified) | 2
